Key:
Test in all cases: log2 ratio of Biotin-Ahx-Ub-VS probe labelling (fragment/DMSO); higher = less target engagement (more negative = stronger competition), active = hit call of the paper (q ≤ 0.05, log2 ratio ≤ -1)
Conditions in all cases: compound concentration: 200 uM; treatment time: 3 h
[1] = molecular target: T1, USP42 (UniProt Q9H9J4)
T1 sequence (whole entry): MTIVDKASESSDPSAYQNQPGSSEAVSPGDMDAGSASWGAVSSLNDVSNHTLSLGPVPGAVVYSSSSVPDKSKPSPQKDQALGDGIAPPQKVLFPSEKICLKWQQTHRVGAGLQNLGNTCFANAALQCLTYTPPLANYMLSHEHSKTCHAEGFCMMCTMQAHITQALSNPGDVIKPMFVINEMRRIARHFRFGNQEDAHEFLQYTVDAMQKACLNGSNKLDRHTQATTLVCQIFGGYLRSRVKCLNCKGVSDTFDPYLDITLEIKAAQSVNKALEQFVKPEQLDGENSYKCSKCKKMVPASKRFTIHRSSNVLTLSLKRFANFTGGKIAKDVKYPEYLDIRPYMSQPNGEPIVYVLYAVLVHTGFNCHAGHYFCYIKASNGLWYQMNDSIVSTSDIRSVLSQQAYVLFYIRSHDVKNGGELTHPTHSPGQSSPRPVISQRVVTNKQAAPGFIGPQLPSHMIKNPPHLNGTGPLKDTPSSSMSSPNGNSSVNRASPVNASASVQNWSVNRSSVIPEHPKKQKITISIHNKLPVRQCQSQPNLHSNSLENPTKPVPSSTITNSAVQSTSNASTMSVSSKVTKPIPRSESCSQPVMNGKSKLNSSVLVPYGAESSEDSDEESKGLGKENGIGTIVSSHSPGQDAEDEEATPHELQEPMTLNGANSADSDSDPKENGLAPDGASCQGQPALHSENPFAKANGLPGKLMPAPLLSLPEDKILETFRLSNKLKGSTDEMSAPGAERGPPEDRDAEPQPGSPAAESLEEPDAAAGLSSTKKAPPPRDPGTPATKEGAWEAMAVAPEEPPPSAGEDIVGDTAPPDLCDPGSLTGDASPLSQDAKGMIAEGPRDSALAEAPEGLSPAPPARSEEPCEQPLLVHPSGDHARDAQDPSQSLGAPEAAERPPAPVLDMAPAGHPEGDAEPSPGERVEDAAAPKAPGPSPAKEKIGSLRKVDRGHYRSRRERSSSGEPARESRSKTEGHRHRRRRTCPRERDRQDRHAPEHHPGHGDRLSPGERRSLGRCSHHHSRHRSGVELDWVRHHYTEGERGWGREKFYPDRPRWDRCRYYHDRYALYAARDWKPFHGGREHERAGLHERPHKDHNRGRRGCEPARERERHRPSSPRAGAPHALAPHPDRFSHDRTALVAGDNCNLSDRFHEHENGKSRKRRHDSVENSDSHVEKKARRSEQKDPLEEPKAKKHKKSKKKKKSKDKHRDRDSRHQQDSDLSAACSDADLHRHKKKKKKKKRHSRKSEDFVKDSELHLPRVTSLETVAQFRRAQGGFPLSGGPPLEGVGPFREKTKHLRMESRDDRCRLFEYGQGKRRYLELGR
Outline: (§1)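 Each value is an average log2 ratio of fragment to vehicle, tested by unpaired t-test. The underlying Spectronaut label-free quantities were global-median-normalised, and only proteins with ≥2 unique peptides were included. Triplicate HEK293T lysate samples (495 µg) were exposed to fragment at 200 µM or vehicle for 3 h, then to Biotin-Ahx-Ub-VS at 0.5 µM final for 1 h, before NeutrAvidin enrichment of labelled DUBs, LysC and trypsin digestion, and diaPASEF LC-MS/MS.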

[2] = molecular target: USP46 (UniProt P62068)
Sequence of USP46 (P62068 whole entry): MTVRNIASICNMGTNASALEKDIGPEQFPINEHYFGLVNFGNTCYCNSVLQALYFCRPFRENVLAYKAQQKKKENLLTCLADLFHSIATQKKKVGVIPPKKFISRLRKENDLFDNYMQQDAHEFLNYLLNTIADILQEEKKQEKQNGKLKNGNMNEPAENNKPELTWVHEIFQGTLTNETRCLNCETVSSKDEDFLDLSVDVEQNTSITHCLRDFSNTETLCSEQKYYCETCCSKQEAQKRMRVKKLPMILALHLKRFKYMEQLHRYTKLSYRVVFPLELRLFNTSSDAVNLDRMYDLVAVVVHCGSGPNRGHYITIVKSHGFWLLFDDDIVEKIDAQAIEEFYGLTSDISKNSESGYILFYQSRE
Outline: as §1

[3] = molecular target: T2, USP47 (UniProt Q96K76)
T2 sequence (whole entry): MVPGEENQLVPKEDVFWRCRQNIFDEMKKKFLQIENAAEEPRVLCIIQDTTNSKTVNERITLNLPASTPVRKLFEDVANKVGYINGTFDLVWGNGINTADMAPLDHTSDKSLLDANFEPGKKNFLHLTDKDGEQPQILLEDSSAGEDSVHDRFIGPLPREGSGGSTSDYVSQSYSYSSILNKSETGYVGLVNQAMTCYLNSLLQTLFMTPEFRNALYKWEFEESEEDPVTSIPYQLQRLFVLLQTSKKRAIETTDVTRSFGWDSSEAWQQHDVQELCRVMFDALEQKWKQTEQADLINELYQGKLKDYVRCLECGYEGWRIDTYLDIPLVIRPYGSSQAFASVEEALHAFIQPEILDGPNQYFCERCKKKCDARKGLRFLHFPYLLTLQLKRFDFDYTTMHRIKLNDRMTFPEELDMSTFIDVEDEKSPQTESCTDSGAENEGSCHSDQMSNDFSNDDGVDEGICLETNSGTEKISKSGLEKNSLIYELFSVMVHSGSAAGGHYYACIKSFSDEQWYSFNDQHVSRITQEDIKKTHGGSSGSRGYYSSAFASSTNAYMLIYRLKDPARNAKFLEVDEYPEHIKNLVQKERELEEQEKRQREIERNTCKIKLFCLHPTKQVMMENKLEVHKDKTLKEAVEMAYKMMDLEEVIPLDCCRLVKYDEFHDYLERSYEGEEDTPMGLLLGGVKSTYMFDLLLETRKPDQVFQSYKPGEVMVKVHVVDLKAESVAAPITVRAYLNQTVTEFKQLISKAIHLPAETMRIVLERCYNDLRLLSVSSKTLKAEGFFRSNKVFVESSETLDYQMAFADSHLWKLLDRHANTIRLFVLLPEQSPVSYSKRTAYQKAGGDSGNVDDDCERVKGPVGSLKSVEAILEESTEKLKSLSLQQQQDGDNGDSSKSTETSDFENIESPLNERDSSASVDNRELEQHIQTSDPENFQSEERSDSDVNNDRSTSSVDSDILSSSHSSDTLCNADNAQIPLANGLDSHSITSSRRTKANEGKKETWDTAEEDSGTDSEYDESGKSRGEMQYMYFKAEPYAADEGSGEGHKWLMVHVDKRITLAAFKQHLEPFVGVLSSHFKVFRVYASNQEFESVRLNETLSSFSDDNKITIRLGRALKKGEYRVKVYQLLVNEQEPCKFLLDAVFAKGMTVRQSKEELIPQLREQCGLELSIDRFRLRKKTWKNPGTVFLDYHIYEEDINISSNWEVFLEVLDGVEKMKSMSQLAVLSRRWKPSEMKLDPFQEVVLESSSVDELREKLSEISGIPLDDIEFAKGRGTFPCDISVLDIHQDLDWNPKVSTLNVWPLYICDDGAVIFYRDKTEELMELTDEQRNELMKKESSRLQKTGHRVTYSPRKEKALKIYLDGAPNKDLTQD
Outline: as §1

[4] = molecular target: T3, USP48 (UniProt Q86UV5)
T3 sequence (whole entry): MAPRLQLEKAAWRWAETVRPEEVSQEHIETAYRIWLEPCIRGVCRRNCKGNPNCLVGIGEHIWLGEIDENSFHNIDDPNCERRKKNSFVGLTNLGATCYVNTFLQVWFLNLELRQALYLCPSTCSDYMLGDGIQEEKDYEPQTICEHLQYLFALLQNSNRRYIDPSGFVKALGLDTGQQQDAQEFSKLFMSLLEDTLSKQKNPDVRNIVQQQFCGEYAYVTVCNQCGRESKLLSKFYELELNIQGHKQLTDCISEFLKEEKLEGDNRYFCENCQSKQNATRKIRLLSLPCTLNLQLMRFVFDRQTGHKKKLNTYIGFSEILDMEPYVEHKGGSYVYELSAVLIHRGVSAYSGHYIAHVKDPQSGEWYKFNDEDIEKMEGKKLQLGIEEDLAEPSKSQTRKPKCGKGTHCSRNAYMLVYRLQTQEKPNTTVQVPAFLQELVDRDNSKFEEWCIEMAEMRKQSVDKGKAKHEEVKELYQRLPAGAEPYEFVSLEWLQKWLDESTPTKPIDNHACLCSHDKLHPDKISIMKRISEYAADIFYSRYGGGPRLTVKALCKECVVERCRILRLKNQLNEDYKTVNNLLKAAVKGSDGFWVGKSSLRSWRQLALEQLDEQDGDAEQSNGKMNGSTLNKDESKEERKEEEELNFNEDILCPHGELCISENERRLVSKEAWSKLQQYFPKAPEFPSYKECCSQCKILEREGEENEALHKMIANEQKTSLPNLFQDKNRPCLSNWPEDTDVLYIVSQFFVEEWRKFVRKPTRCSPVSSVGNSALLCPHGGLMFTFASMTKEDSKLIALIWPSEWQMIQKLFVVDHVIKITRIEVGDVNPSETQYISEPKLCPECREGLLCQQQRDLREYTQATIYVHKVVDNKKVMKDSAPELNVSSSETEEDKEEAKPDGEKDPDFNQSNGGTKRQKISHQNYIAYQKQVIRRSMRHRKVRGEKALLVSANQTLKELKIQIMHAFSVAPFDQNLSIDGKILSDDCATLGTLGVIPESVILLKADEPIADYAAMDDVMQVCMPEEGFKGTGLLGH
Outline: as §1

[5] = molecular target: T4, USP5 (UniProt P45974)
T4 sequence (whole entry): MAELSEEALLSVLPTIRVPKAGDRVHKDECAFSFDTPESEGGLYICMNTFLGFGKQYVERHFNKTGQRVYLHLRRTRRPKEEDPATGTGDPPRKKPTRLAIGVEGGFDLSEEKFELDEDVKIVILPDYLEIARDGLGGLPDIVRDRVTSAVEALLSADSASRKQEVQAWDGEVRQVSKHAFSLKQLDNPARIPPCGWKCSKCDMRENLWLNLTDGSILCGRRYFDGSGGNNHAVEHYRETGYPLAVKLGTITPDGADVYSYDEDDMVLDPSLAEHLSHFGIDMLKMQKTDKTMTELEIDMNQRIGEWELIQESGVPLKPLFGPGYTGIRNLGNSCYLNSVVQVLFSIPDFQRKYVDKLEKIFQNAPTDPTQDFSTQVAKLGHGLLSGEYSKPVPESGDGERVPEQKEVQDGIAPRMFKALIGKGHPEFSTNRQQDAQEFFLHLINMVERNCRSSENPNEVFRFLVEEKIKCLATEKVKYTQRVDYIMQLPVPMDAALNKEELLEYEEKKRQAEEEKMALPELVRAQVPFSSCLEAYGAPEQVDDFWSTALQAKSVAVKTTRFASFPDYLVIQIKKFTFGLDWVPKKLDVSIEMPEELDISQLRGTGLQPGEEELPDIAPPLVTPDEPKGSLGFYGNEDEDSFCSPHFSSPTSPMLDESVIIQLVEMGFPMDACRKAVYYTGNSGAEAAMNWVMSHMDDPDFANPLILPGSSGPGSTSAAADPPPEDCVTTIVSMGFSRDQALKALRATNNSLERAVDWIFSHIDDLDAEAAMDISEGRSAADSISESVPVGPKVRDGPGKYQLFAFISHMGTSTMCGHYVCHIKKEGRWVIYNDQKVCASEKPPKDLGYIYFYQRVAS
Outline: as §1

[6] = molecular target: USP54 (UniProt Q70EL1)
Outline: as §1

[7] = molecular target: USP7 (UniProt Q93009)
Sequence of USP7 (Q93009 whole entry, looked up): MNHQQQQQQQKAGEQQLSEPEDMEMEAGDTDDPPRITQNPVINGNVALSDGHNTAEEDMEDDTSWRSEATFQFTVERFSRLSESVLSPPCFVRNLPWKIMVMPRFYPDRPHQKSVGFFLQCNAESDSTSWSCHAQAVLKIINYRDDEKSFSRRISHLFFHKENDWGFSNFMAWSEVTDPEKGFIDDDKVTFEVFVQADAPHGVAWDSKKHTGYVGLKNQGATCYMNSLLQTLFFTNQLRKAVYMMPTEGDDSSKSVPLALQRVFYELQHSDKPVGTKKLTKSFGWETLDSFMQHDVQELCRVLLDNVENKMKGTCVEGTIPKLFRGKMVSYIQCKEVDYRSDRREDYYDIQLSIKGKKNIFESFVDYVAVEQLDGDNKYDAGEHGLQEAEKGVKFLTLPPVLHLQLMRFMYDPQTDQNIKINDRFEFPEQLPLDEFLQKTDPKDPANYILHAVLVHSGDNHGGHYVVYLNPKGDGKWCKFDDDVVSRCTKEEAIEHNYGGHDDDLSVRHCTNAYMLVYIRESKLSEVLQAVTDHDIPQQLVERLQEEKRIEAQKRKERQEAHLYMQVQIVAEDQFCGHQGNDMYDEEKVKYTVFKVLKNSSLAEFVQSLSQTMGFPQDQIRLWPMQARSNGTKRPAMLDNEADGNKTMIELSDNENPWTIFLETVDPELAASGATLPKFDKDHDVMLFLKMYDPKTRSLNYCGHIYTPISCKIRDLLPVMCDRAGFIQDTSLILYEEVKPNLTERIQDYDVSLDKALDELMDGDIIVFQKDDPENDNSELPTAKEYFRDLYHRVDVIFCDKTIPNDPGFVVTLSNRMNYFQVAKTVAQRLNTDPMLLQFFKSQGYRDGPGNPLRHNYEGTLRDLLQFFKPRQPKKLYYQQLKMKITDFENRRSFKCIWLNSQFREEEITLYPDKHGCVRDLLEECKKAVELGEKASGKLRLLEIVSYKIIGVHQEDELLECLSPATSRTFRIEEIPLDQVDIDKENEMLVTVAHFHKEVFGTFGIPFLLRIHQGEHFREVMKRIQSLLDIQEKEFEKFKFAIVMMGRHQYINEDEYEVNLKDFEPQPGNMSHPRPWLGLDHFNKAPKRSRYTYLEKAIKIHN
Outline: as §1

[8] = molecular target: T5, USP8 (UniProt P40818)
T5 sequence (whole entry): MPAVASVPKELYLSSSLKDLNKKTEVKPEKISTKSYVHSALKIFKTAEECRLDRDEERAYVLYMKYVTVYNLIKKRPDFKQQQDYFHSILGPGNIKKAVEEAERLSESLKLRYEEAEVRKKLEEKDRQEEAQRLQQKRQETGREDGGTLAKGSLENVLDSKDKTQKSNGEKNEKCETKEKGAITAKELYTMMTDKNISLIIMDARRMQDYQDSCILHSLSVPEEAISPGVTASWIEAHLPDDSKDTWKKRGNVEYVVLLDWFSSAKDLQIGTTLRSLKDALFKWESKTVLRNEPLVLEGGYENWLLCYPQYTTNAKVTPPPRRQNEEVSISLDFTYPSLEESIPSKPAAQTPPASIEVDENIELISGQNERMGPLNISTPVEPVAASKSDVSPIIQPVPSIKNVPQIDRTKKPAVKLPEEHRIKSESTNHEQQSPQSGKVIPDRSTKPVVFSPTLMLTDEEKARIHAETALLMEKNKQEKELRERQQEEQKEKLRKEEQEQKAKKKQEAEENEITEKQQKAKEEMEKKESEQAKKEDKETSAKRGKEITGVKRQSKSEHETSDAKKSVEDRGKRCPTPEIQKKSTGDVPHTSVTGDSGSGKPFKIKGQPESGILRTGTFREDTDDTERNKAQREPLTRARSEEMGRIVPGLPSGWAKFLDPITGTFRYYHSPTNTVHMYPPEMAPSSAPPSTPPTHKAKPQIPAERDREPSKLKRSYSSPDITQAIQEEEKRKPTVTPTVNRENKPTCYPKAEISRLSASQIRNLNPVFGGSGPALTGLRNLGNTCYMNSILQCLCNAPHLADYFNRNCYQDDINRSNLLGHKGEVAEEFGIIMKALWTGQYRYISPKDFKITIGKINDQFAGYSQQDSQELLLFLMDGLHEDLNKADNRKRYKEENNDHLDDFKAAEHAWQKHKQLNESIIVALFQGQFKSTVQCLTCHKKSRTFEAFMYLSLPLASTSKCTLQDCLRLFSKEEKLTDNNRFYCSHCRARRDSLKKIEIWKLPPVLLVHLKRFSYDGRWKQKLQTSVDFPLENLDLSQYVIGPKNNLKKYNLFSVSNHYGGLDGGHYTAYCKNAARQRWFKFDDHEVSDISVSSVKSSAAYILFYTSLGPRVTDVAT
Outline: as §1

[9] = molecular target: USP9X (UniProt Q93008)
Sequence of USP9X (Q93008 whole entry): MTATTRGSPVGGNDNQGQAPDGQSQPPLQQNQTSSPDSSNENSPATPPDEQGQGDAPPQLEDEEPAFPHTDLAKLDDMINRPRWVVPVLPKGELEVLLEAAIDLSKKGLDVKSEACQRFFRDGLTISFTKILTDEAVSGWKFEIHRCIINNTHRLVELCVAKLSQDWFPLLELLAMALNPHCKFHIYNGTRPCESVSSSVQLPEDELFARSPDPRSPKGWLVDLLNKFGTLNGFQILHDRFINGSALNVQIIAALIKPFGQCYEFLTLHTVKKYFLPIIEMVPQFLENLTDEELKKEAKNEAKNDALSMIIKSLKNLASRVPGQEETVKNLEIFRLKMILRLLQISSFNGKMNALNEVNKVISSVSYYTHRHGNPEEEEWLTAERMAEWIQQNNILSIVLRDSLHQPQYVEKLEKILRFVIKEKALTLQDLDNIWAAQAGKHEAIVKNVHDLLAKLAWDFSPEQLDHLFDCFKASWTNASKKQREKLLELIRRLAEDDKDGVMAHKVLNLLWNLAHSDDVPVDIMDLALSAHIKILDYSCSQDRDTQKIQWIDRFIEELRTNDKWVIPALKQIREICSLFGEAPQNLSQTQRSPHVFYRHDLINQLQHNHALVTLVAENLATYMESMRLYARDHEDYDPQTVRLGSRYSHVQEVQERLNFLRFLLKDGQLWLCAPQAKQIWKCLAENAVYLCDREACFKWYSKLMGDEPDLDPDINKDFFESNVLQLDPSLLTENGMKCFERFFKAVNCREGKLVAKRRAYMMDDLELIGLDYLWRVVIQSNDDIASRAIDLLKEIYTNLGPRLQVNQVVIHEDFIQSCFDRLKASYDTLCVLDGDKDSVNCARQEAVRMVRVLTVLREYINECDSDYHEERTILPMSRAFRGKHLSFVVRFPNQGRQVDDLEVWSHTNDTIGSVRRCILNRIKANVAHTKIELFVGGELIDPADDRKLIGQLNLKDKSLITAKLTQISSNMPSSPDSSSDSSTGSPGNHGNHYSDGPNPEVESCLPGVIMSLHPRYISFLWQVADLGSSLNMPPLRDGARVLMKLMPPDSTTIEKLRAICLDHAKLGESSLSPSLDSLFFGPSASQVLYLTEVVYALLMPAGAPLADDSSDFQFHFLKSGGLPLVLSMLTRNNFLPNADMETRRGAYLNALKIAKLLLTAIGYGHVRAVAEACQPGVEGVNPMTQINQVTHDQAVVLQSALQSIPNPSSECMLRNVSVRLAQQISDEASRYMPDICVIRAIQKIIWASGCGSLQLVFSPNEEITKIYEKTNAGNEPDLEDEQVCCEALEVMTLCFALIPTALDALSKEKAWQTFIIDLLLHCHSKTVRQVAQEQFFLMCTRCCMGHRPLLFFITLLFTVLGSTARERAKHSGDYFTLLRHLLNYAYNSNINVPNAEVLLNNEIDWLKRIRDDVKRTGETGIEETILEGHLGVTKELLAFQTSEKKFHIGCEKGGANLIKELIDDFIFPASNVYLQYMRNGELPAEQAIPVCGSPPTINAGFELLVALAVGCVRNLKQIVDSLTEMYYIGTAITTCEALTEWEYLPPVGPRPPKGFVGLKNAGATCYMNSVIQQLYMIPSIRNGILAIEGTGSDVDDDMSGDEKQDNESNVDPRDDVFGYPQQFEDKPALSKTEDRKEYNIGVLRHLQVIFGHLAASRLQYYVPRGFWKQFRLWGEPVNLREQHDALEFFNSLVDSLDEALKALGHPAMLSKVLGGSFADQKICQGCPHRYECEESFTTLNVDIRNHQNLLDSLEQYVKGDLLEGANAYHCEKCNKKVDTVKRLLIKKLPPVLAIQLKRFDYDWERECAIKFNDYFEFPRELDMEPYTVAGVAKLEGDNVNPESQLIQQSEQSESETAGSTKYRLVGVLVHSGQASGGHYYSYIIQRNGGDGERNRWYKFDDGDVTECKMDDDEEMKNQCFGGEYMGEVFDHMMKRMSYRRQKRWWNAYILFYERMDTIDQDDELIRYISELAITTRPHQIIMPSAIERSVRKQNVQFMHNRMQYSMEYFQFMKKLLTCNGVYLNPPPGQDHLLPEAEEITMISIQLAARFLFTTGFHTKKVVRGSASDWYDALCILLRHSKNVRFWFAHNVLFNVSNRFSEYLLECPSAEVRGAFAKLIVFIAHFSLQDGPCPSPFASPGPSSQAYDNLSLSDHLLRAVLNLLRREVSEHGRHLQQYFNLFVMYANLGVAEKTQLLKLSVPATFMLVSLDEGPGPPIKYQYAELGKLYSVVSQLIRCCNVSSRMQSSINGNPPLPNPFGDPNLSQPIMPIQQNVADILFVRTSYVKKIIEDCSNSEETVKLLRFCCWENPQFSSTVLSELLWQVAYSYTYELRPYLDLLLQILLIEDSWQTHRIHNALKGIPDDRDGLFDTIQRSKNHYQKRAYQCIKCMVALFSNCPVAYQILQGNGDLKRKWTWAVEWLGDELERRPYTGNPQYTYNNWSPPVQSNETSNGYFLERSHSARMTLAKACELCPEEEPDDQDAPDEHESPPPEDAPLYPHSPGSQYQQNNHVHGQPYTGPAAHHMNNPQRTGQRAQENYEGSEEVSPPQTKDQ
Outline: as §1

[10] = molecular target: UniProt O00487
Sequence of UniProt O00487 (O00487 whole entry): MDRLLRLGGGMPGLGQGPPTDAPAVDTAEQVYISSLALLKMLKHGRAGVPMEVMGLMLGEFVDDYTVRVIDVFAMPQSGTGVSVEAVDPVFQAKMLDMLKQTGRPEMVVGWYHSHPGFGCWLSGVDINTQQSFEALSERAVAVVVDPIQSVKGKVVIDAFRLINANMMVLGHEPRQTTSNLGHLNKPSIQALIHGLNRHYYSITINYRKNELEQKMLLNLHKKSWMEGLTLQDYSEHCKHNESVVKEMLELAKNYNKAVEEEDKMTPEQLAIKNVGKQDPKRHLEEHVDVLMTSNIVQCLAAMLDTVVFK
Outline: as §1

Measured: log2 ratio of Biotin-Ahx-Ub-VS probe labelling

Cl.O=C(CCl)N[C@H]1C[C@@H](n2cccn2)C1
inactive: [1] 0.0882 | [2] -0.00232 | [3] 0.175 | [4] 0.0582 | [5] -0.126 | [6] -0.186 | [7] -0.218 | [8] 0.27 | [9] -0.0582 | [10] 0.0109

Source: the supplement of paper PMC11732987, “Enantioselective OTUD7B fragment discovery through chemoproteomics screening and high-throughput optimisation” (Communications Chemistry, 2025)
